TbPYK inhibitor: inhibitors of Trypanosoma brucei pyruvate kinase; Q57TT1; TbPYK enzyme, Kinase-Glo Plus ATP luminescence, 45 min; Potency, µM (doses to about 76.8 µM), for inactives: at the highest dose activity, negative = inhibition, most hits filed as inhibitors; hit rate 0.12% among 410,000; further: potency means the concentration at half of the fitted maximal effect; nearly all actives have a fitted effect of over 50% in size
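Luminescent Kinase-Glo Plus end-point after 45 min room-temperature reaction of T. brucei pyruvate kinase started with 130 uM ADP (final). Buffer TEA 50 mM pH 7.2 with KCl, MgCl2, BSA, Tween-20; titration-based qHTS with fitted concentration-effect curves.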
Sm TGR inh: inhibitors of Schistosoma mansoni thioredoxin glutathione reductase. Q962Y6. Potency, µM (doses to about 114 µM), without a hit: top-dose activity change, negative = inhibition, usual class: inhibitors. hit rate 3% among 360,000. purified TGR, DTNB reduction, TNB absorbance 405 nm. AID 485364; further: potency means the concentration at half of the fitted maximal effect; nearly all actives have a fitted effect of over 60% in size
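First, TGR (20 nM dispensed) and NADPH were mixed with compound. Second, a 15 min room-temperature incubation followed. Third, further NADPH and then DTNB were added to start the reaction. Finally, TNB absorbance was monitored kinetically.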
RE007 growth inh: less growth of the S. pombe RE007 Vpr strain; AID 651644; hit rate 0.21% among 360,000; S. pombe RE007 Vpr strain, BacTiter-Glo ATP luminescence, 24 h; Potency, µM (series often up to 92.2 µM), inactives show at the highest dose activity change, negative = less growth, most hits filed as inhibitors; active means well fitted falling curve with a large enough effect; inconclusive means small, poorly fitted or top-dose-only effect; inactive means no such curve, though single readings can be large or run the other way; further: potency means the concentration at half of the fitted maximal effect; nearly all actives have a fitted effect of over 50% in size
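Fission yeast strain RE007, carrying one chromosomally integrated HIV-1 vpr copy, was seeded at OD 0.01 in PMG+AL medium with 23 nL pinned compound. After 24 h at 30 °C and 99% humidity, viability was read by BacTiter-Glo luminescence.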
HCMV antiviral: inhibitors of human cytomegalovirus; activity change, negative = inhibition, % at 57.5 µM; AID 1259415; HFF cells, HCMV-luciferase reporter, 72 h; stronger effect = lower value; hit rate 4.5% among 410,000; in the data active means activity change below about -60%; inconclusive means no clear call, values can overlap the other calls; inactive means above about -39%
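Two compound doses tested in HFFs infected with HCMV-luciferase, MOI 1 PFU/cell, 72 h at 37C. Lysate luminescence read with OneGlo; data normalized against buffer-only and 10uM Salinomycin inhibitor controls.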
Giardia FBPA inh: blocks Giardia fructose-bisphosphate aldolase activity; A8B2U2; purified Giardia FBPA; Potency, µM (doses to about 59.6 µM), inactives show top-dose activity, negative = inhibition, actives largely listed as inhibitors; hit rate 0.71% among 290,000; AID 2451; further: potency means the concentration at half of the fitted maximal effect; nearly all actives have a fitted effect of over 55% in size
Target sequence (A8B2U2 whole entry, looked up): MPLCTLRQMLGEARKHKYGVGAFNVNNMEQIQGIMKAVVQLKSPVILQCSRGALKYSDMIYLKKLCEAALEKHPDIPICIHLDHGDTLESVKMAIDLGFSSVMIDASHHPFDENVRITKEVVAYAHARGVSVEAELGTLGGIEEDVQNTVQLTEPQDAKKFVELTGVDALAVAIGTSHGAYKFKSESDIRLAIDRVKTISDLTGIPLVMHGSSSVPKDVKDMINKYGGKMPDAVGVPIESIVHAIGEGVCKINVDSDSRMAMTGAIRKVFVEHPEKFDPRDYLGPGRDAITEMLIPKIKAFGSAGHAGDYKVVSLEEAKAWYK
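Giardia FBPA (40 nM reagent) was preincubated 10 min at RT with compound (up to 57.5 uM final), then substrate plus GAPDH/TPI/NAD/arsenate coupling system with diaphorase/resazurin was added; resorufin fluorescence (525/598 nm) was read after 20 min.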
FMDV inh: foot and mouth disease virus antiviral activity; FMDV antiviral cell-based qHTS; Potency, µM (series often up to 57.9 µM), for inactives: at the highest dose activity change, negative = inhibition, hits mostly inhibitors; hit rate 1.2% among 410,000; calls by dose curve; tested in HEK293T cells; further: read-out not given here; potency means the concentration at half of the fitted maximal effect; nearly all actives have a fitted effect of over 45% in size
* marks the source's active call; other numbers are inactive results; ? = inconclusive; / = no result given; + = active, no number; [ ] = dose if it differs, or a comment. Sampled rows, rich in hits. Any-hit rate of the full collection: about 7.7%. Unless noted, the call rests on the fitted dose curve; in most records, active means well fitted curve in the direction sought with a large enough effect; inconclusive means small, poorly fitted or top-dose-only effect, or another doubt; inactive means no such curve, though single readings can be large; an effect the other way counts as inactive or inconclusive. On the % scale 0 is the no-effect control and ±100 the full control effect.

SMILES | TbPYK inhibitor | Sm TGR inh | RE007 growth inh | HCMV antiviral | Giardia FBPA inh | FMDV inh
Cc1nc(N2CCN(Cc3ccc(Cl)cc3)CC2)c2oc3ccccc3c2n1 | 0% | 1% | -21% | -39 | -19% | ?
Cc1ccc(NNc2c(C)nc3ccccc3nc2=O)cc1 | 3% | / | 4% | -67* | 3% | 19%
Cc1ccc(CN2C(=O)c3oc4ccc(C)cc4c(=O)c3C2c2ccc(O)cc2)cc1 (stereo unspecified) | 1% | 7% | / | 10 | / | -5%
Cc1cnc(CNC(=O)CC2C(=O)NCCN2Cc2ccccc2C(F)(F)F)cn1 (stereo unspecified) | 2% | 11µM* | 5% | -18 | / | -4%
CCCCC(=O)NC(c1ccc(N(CC)CC)cc1)c1ccc2cccnc2c1O (stereo unspecified) | -13% | 3% | 5% | -96* | ? | -2%
CC(C)OCc1cc(CN2CCN(c3cccc(C(F)(F)F)c3)CC2)c(O)c2ncccc12 | 0% | -2% | / | -98* | / | -25%
O=C(Nc1ccc(Cl)c(Cl)c1)Nc1nccs1 | -2% | 15% | ? | -66* | -7% | -18%
Cc1cccc(NS(=O)(=O)c2ccc3[nH]c4c(c3c2)CCCCCC4)c1 | 5% | 8% | / | -103* | / | 27%
S=C(NCc1cccnc1)NCc1cccnc1 | -2% | 5% | 11% | -5 | 1% | 4%
CN(N=Cc1ccccc1O)C(=O)c1ccccc1N | / | / | / | -13 | / | /
COc1ccccc1CNc1nc(NCCOc2ccccc2Cl)c2sccc2n1 | -7% | / | -1% | -61* | / | 22µM*
COc1ccc([N+](=O)[O-])cc1NC(=O)Cc1ccc(Cl)cc1 | -3% | -2% | 5% | -10 | 0% | ?
Cc1nc(N2CCN(C(=O)c3cccs3)CC2)c2c3c(sc2n1)CCCC3 | -15% | 8% | 24% | -21 | 12% | 25µM*
OC[C@@H]1O[C@@H](O)[C@H](O)[C@H](O)[C@@H]1O | / | / | / | / | 2% | /
CCOc1cc(CN2CCN(c3cccc(C(F)(F)F)c3)CC2)ccc1O | 25% | 45µM* | -11% | -21 | ? | -6%
CC(C)c1ccc(Cc2cn3cc(-c4cc5ccccc5oc4=O)nc3s2)cc1 | -8% | -3% | / | -78* | / | 31%
S=C(NC1CCCC1)N1CCN(c2ccccn2)CC1 | -11% | 8% | / | -62* | 5% | 0%
NC(=O)c1nsc(C(=O)N(c2ccc3c(c2)OCCO3)C(C(=O)NCC2CCCO2)c2ccc(F)cc2)c1N (stereo unspecified) | 0% | 11% | 4% | -74* | -9% | 10%
Cc1ccnc(S(=O)(=O)Cc2ccc([N+](=O)[O-])cc2)n1 | 8% | ? | 9% | 42 | 3% | -8%
CCOc1ccc(CCNC(=O)c2cc(Nc3ccc(C)cc3C)nc3ccccc23)cc1OCC | 2% | 6% | / | -4 | / | -11%
COc1ccc(C(=O)NCC(c2cccnc2)N2CCN(c3ccccc3F)CC2)cc1OC (stereo unspecified) | 0% | 4% | / | -10 | / | -25%
Cc1ccccc1NS(=O)(=O)c1nnc(NC(=O)c2ccco2)s1 | -8% | 10% | / | 18 | / | 20%
O=C(Nc1cccc(S(=O)(=O)NC2=NCCC2)c1)c1ccccc1 | 2% | / | 29% | -31 | / | 10%
CC1(C(=O)Nc2ccccc2)Cc2c(-c3ccc4c(c3)OCO4)ccnc2O1 (stereo unspecified) | -10% | / | -6% | -23 | / | 10%
COc1ccc(S(=O)(=O)N2CCCCC2)cc1N(C)S(=O)(=O)c1ccccc1 | 3% | 1% | 4% | 20 | 1% | -1%
SMILES | TbPYK inhibitor | Sm TGR inh | RE007 growth inh | HCMV antiviral | Giardia FBPA inh | FMDV inh
CC(=O)N(Cc1cccnc1)c1nc2c(C)cc(C)cc2s1 | 0%[15.4 µM] | -1% | / | ? | / | 4%
Cc1ccc(Cl)cc1NC(=O)c1ccc(-c2nc(CSc3ccccc3)c(C)o2)cc1 | 1% | -5% | / | ? | / | ?
Cc1ccc(CCNC(=O)c2c(C)oc3ncn(CC(C)C)c(=O)c23)cc1 | 0% | 7% | / | 12 | / | -6%
CCOC(=O)c1c(/N=C/c2c(O)n(-c3ccccc3F)c(=S)[nH]c2=O)sc2c1CCCC2 | -22% | 11µM* | -17% | -6 | 18µM* | 0%
Cc1ccc(S(=O)(=O)N2CCOCC2)cc1NC(=O)COc1ccc(C(=O)c2ccccc2)cc1 | 0% | 1% | ? | 21 | / | 20µM*
CCCCNC(=O)c1cnn2c(C)c(Cc3c(C)cc(C)cc3C)c(C)nc12 | 3% | 2% | / | -21 | / | 16µM*
CCC(=O)OC1(C)C(=O)C=C2C=C(c3ccsc3)OC=C2C1=O (stereo unspecified) | -8% | 32µM* | 11% | / | ? | -8%
O=C1ON=C(c2ccc(Cl)cc2)/C1=C/c1ccc(O)cc1 | ? | 22µM* | -27% | -100* | -12% | 13µM*
CC(C)C(=O)N1CCN(c2ccc(NC(=O)c3cccs3)cc2)CC1 | -3% | -12% | 4% | 54 | -1% | -20%
COc1ccc(CCN(C)C(=O)c2cnn(-c3nccc(-c4ccc(C)o4)n3)c2C)cc1OC | / | / | / | / | / | 32%
COc1ccccc1C(=O)NCc1ccc(-c2nc3ccccc3s2)cc1 | -10% | ? | -24% | -61* | 7% | ?
O=C1CC[C@H](C(=O)N[C@@H]2C[C@H]2c2ccccc2)N1 | -6% | / | / | / | / | /
COc1ccc(-n2cc(C(=O)N(C)c3cc(C)ccc3OC)c3ccccc3c2=O)cc1 | -8% | -7% | / | -85* | / | -6%
COC(=O)C(O)(c1ccccc1)C(Nc1ccc(OC)cc1)c1ccc(Br)cc1 (stereo unspecified) | / | / | / | -5 | / | /
CCOc1ccc(C2CC(=O)Nc3c2c(=O)[nH]c2ncnn32)cc1 (stereo unspecified) | 7% | -1% | / | 13 | / | -13%
C/C(=N\NC(=O)Cc1ccccc1)c1ccc(Br)s1 | -4% | 0% | 9% | 75 | 9% | 16%
Oc1c(I)cc(I)c2cccnc12 | -8% | ? | -30% | -100* | 1% | -22%
CCOc1ccc(NC(=O)Cn2c(=O)n(CC(=O)NCc3ccccc3Cl)c(=O)c3sccc32)cc1 | 1% | -2% | / | 8 | / | 13%
Cc1ccc(NC(=O)c2ccc(CNS(=O)(=O)c3ccc4c(c3)C(C)(C)C(=O)N4C)cc2)cc1 | -12% | -1% | / | -3 | / | ?
